Mcl1 Noxa PPI: Mcl-1/Noxa binding inhibitors, primary screen, biochemical, TR-FRET, 1536-well; AID 1022, 2008; TR-FRET Mcl-1/Noxa peptide binding, 2 h; Induced myeloid leukemia cell differentiation protein Mcl-1 (Homo sapiens), Q07820; 1.5% of 220,000 active; inhibition, % at 21.7 µM;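 active = compounds that cut the protein-peptide binding signal by more than 50% relative to plate controls in a single-dose test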;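 also: His-tagged Mcl-1 with rhodamine Noxa BH3 peptide and terbium anti-His antibody; 0% = Mcl-1 plus Noxa peptide wells and 100% = peptide-only wells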
MCL1-BIM inh: inhibitors of MCL1 binding to BIM-BH3, primary screen, biochemical, fluorescence polarization; inhibition, % at 10.9 µM; AID 2057, 2009; Induced myeloid leukemia cell differentiation protein Mcl-1 (Homo sapiens), Q07820; GST-MCL1 / FITC-Bim-BH3 fluorescence polarization; 0.68% of 320,000 active;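 active = inhibition above the mean inhibition of all tested compounds plus 3 SD, set per campaign, cut at about 40% in these data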;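 also: 0% = DMSO wells and 100% = unlabeled Bim-BH3 peptide control; higher means more loss of mP so more displacement of Bim peptide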
Mcl1-Bid inh: Mcl-1/Bid binding inhibitors, primary screen, biochemical, TR-FRET, 1536-well | Induced myeloid leukemia cell differentiation protein Mcl-1 (Homo sapiens), Q07820 | 0.97% of 220,000 active | TR-FRET Mcl-1/Bid-Dy647 peptide binding | inhibition, % at 21.7 µM;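 active = compounds that cut the binding signal by more than half at the single screening dose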;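 also: His-tagged Mcl-1 with europium anti-His antibody binding Bid BH3 peptide; 0% = Mcl-1 plus peptide wells and 100% = peptide-only wells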
Mcl-1 Bim block: inhibitors of Bim peptide binding to Mcl-1, primary screen, biochemical, bead-based flow cytometry, multiplex. Induced myeloid leukemia cell differentiation protein Mcl-1 (Homo sapiens), Q07820. Bim peptide-Mcl-1 binding. inhibition, % at 10 µM. 0.1% of 190,000 active; in the data active = inhibition above about 40%;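 also: 0% = no compound tracer wells and 100% = peptide blocker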
BCLXL inh confirm: Bcl-xL inhibitors blocking Bim BH3 binding, confirmation, counter-screen for MCL1 inhibitor project, biochemical, fluorescence polarization; shares compounds with MCL1-BIM inh; GST-Bcl-xL / FITC-Bim BH3 peptide FP binding; inhibition, % at 10.9 µM; 54% of 1,700 active;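 active = inhibition above a cutoff equal to the mean inhibition of all tested compounds plus 3 SD, cut at about 30% in these data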;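 also: 0% = DMSO wells and 100% = unlabeled Bim BH3 control peptide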
Target sequence (Q07817 whole entry, looked up): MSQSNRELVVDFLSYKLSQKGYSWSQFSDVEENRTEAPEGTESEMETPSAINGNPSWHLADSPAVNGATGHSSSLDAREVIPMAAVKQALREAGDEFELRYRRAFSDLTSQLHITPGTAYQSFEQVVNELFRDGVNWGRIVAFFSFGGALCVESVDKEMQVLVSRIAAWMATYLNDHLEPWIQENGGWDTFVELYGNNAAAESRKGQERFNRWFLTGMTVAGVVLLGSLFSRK
MCL1 inh confirm: inhibitors of MCL1 binding to BIM-BH3, confirmation, biochemical, fluorescence polarization, triplicate; shares compounds with MCL1-BIM inh; GST-MCL1 / FITC-Bim-BH3 fluorescence polarization; inhibition, % at 10.9 µM; 61% of 1,700 active;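 active = inhibition above the average of all tested compounds plus 3 SD, cut at about 40% in these data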;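 also: 0% = DMSO wells and 100% = unlabeled Bim-BH3 control peptide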
An asterisk follows results filed as active; x = not tested or not shown; + = active, no number. A selection: hits, their analogues and other compounds. The true share with any hit is near 2%.

SMILES | Mcl1 Noxa PPI | MCL1-BIM inh | Mcl1-Bid inh | Mcl-1 Bim block | BCLXL inh confirm | MCL1 inh confirm
Clc1ccccc1-c1ccc(CN2CCN(c3ccccc3)CC2)o1 | 35 | 133* | -6 | -3 | 13 | 10
COc1cc2c(cc1OC)CN(C(=S)NC(=O)c1ccccc1)CC2 | 22 | 4 | -51 | 0 | x | x
Cc1ccc(C)n1Cc1ccc(C(=O)O)cc1 | 62* | 92* | -19 | 0 | 36* | 110*
CC(=O)c1cc(-c2ccccc2)n(CC(=O)N2CCN(C3CCCC3)CC2)c1C | -15 | 55* | -32 | -3 | 19 | 24
COc1ccc(S(=O)(=O)N2CCN(C(=O)C3COc4ccccc4O3)CC2)cc1 (stereo unspecified) | x | 89* | x | x | 16 | 90*
N#C/C(=C\c1cc(O)c(O)c(O)c1)C(N)=O | 13 | 53* | -44 | x | 19 | 4
NC(=O)c1cc2c3ccccc3ccn2c1-c1ccccc1 | 3 | 59* | -116 | x | 23 | 27
CCn1c(-c2cccc(S(=O)(=O)N3CCCC3)c2)n[nH]c1=S | 1 | -12 | -65 | x | x | x
[O-][n+]1c2ccccc2[n+]([O-])c2cc(O)ccc21 | x | 46* | x | x | 45* | 77*
Cc1cccc(-c2n[nH]c(=S)n2/N=C/c2cccs2)c1 | 6 | -11 | -7 | x | x | x
CCOc1cc(-c2ccc(N)c(OCC)c2)ccc1N | 8 | 174* | -20 | 0 | 134* | 183*
O=C(CCN1C(=O)/C(=C\C=C\c2ccccc2)SC1=S)Nc1ccccc1C(=O)O | x | 43* | x | x | 15 | 12
O=C(c1ccc(O)cc1)c1ccc(O)cc1O | -4 | 12 | -19 | x | x | x
CCOC(=O)c1c(-n2c(C)cc(C=O)c2C)sc2c1CCCC2 | 2 | -1 | -50 | -1 | x | x
CCOC(=O)CN(C(=O)CNC(=O)c1ccco1)C(C(=O)NC1CCCCC1)c1cccs1 (stereo unspecified) | -2 | 92* | 1 | -4 | 46* | 52*
O=c1[nH]c2c(s1)C=Nc1ccccc1N2 | 25 | + | -10 | 0 | 118* | 152*
Cc1cc(/C=C2\SC(=S)N(C)C2=O)c(C)n1-c1ccc(O)cc1 | -8 | -39 | -51 | x | x | x
C=CCN1C=CC(=O)CC1 | -8 | 131* | -95 | x | 5 | -2
O=c1cc(-c2ccc(O)cc2)oc2c1ccc1ccccc12 | x | -28 | x | x | x | x
CCOC(=O)NC1(Nc2ccc(C)cc2)Oc2ccccc2O1 | 11 | 58* | -37 | 0 | 41* | 46*
Cc1ccc(CNC(=O)CN2CCC(C(N)=O)CC2)cc1 | -8 | 0 | -18 | -1 | x | x
COc1ccc(C(CC(=O)NCc2ccccc2)C(C)C)cc1 (stereo unspecified) | 1 | 0 | 7 | x | x | x
Cc1ccc(S(=O)(=O)NCC(=O)OCC(=O)c2c(N)n(C)c(=O)n(C)c2=O)cc1 | -9 | 1 | -11 | -5 | x | x
CCN(CC)c1ccc2c(c1)CCCN2 | 69* | 128* | -55 | 14 | 28 | 19
CN1C=CC2=C(C#N)C(N)C(C#N)(C#N)[C@H](c3ccccc3)[C@H]2C1 (stereo partly specified) | -17 | 92* | -23 | -5 | 31* | 31
CCOC(=O)c1[nH]c2ccc(OC)cc2c1NC(=S)N1CCN(c2ccccc2OC)CC1 | -1 | 12 | -69 | -5 | x | x
O=C(CSc1nnc(SCc2ccccc2)s1)N/N=C/C=C\c1ccco1 | 54* | 43* | -59 | -2 | 31* | 59*
CN(C)c1cc(NC(=O)CNC(C)(C)CC(C)(C)C)c2ccccc2n1 | 4 | 1 | -2 | -3 | x | x
COC(=O)c1ccc([C@H]2C=C(C(=O)O)O[C@@H](OCc3ccc(CO)cc3)C2)cc1 | 8 | -1 | -27 | x | x | x
